Bioassay records as filed in PubChem BioAssay.
Only some compounds are listed: those with a hit (about 2.6% of all), similar ones and a draw of the others.
PABP polyA inh: PABP-poly(A) binding inhibition | P11940 | PABP-poly(A) RNA binding, fluorescence polarization | 290,000 compounds, 1% hits | inhibition, % at 35 µM;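 note: calls also rest on retests at 20 µM and on dose response follow-up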
PABP1 MLLE inh: blocks PAM2 peptide binding to the PABP1 MLLE domain; GST-MLLE / FITC-PAM2 fluorescence polarization; inhibition, % at 20 µM; 360,000 compounds, 0.36% hits; AID 588489; in the data active = inhibition above about 35%, passing the limit was not always enough;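 note: plate controls were DMSO wells with GST-MLLE for no effect and wells lacking GST-MLLE protein for full effect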
eIF4H FP inh: inhibitors of RNA binding by human eIF4H; 290,000 compounds, 0.94% hits; inhibition, % at 35 µM; Q15056; AID 2012; eIF4H fluorescence polarization binding assay;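 note: calls also rest on retests at 20 µM and on dose response follow-up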
CRFBP-R2 block: CRF-BP/CRF-R2 complex antagonism; HEK293 CRF-R2/CRF-BP, CRF-induced calcium fluorescence; inhibition, % at 11.8 µM; 350,000 compounds, 0.59% hits; AID 588475;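 active = inhibition of the ligand-induced calcium signal above about 50% at the single tested concentration, limit read from the data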
PHOSPHO1 inh: blocks human PHOSPHO1 phosphatase activity; Q8TCT1; recombinant PHOSPHO1, absorbance phosphatase assay; inhibition, % at 13.3 µM; 290,000 compounds, 1.1% hits; in the data active = inhibition above about 60%
Target sequence (Q8TCT1 whole entry, looked up): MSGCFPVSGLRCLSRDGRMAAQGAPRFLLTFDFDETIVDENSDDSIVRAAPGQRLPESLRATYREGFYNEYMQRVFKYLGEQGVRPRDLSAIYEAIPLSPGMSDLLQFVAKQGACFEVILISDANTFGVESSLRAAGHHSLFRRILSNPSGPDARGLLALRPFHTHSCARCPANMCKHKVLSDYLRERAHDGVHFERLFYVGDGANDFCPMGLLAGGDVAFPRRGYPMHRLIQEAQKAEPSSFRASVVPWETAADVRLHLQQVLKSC
* hit, by the source's call; ? = inconclusive; · = no result given; + = active, no number. Unless noted, the rule behind the calls is not given here.

SMILES | PABP polyA inh | PABP1 MLLE inh | eIF4H FP inh | CRFBP-R2 block | PHOSPHO1 inh
S=c1[nH]nc(CCc2ccccc2)n1Cc1ccccc1 | 4.9 | -6.7 | -8.2 | 10.8 | 13.5
Cc1ccc(CNC(=O)Nc2nnc([C@@H]3C[C@H](O)[C@@H](CO)O3)s2)cc1 | · | -7.5 | · | · | ·
FC(F)(F)C(F)(F)C(F)(F)c1nc2nc(Cl)c(Cl)nc2[nH]1 | · | 48.6* | · | -13.2 | ·
CCCSc1nc2sc3c(c2c(=O)[nH]1)CCN(Cc1ccccc1)C3 | ? | -62.2 | ? | -13.6 | 8.2
Cc1cc2cc(CCNC(=O)c3ccc(C)c([N+](=O)[O-])c3)c(=O)[nH]c2cc1C | 5.9 | -2.8 | -12.8 | -48.5 | 5.6
O=C(c1cc(-c2cccc(Cl)c2)nc2ccccc12)N1CCCC1 | 2.1 | 7.2 | 1.5 | -12.6 | 62.4*
O=C(Nc1ccc2c(c1)OCCO2)C1CCN(C(=O)c2ccc(Br)cc2)CC1 | 7.6 | 4.2 | -0.7 | 0.9 | -20.1
CN(C)c1ccc(-c2nnc(-c3ccc(S(=O)(=O)C(F)F)cc3)o2)cc1 | 74.1* | -63.1 | 67.6* | -4.8 | -42.5
COC(=O)c1cc(OC)c(OC)cc1NC(=O)CN1C(=O)c2ccccc2C1=O | -4.3 | -4.4 | -5.2 | -3.0 | -24.6
CC1OC2(C)OC(=N)C1(C#N)C(C#N)(C#N)C2c1ccccc1 (stereo not drawn) | -8.2 | 17.2 | ? | -35.5 | -4.9
Cc1ccc(C(=O)n2c(=S)nc3ccccn32)cc1 | -2.5 | · | -0.6 | · | 20.4
O=C(NCC1CCCO1)c1cc(-c2ccco2)nc2ccccc12 (stereo not drawn) | 24.5* | 12.7 | 81.6* | -8.8 | 31.4
S=C(Nc1ccc(Nc2ccccc2)cc1)Nc1ccccn1 | -4.5 | 38.4* | -8.0 | 20.4 | 12.6
Cc1cc(C)nc(SCc2ccc(C(=O)NNC(=O)Nc3cccc(Cl)c3)cc2)n1 | -8.7 | -14.3 | -11.3 | 69.5* | 7.4
O=C(CSc1nnc(C2CC2)n1Cc1ccccc1)c1cc2ccccc2o1 | 18.1 | -60.9 | -1.8 | -5.4 | 97.1*
COc1ccc(NC(=O)CCCC2CCCCC2)cc1S(=O)(=O)N1CCCCC1 | 7.9 | -1.1 | 0.1 | 64.4* | 5.9
O=C(NCc1ccccc1)c1cc(C2CCCN(S(=O)(=O)c3ccccc3)C2)on1 (stereo not drawn) | · | 3.9 | · | · | ·
COc1cc(OC)cc(-c2n[nH]c(=S)n2-c2cc(OC)ccc2OC)c1 | 1.2 | 12.2 | -0.7 | 3.6 | 81.6*
CC(C)c1ccc(S(=O)(=O)N2CCC(C(=O)N3CCN(c4cccc(Cl)c4)CC3)CC2)cc1 | · | -0.8 | · | 4.6 | ·
CCCNC(=O)c1ccc2c(=O)n(Cc3ccco3)c(=S)[nH]c2c1 | 99.0* | -62.4 | 91.4* | 3.4 | -82.0
O=C(NCc1ccco1)c1ccc(S(=O)(=O)N2CCOCC2)cc1 | 26.5* | 26.7 | 78.8* | 5.5 | -4.2
Cc1ccsc1CN(C(=O)c1ccc([N+](=O)[O-])cc1)C1CCS(=O)(=O)C1 (stereo not drawn) | 13.4 | 1.6 | -9.7 | 1.4 | 17.6
Cc1ccccc1NC(=O)C1c2cccc[n+]2CC(=O)N1c1c(C)cccc1C (stereo not drawn) | 22.3 | -82.6 | -1.4 | 11.1 | 94.9*
CN(C(=O)CN1C(=O)c2cccc(N)c2C1=O)C1CCCCC1 | · | 40.0* | · | -3.4 | ·
CCN(CC)c1ccc(C=NN2CCCCCC2)cc1 | · | -30.6 | · | -3.0 | ·
SMILES | PABP polyA inh | PABP1 MLLE inh | eIF4H FP inh | CRFBP-R2 block | PHOSPHO1 inh
Nc1ccc2c(c1)C/C(=C/c1ccco1)C2=O | + | -30.9 | 93.3* | -1.1 | 4.9
COc1ccc(C2Nc3ccccc3C(=O)N2c2ccc(F)cc2)cc1CSc1ccccn1 (stereo not drawn) | -4.2 | 1.8 | -0.3 | 17.3 | 1.6
COc1ccc(Cl)cc1CC=NNC(=O)c1cccc(C)c1O | · | -16.7 | · | 44.1 | ·
Cc1ccc(NC(=O)CN2C(=O)S/C(=C\c3ccc(-c4cccc(C(=O)O)c4C)o3)C2=O)cc1C | -8.7 | 1.8 | 67.5* | -2.9 | 32.0
CCN(c1ccccc1)S(=O)(=O)c1ccc(N2CCN(c3ccccc3O)CC2)nc1 | · | 6.5 | · | 2.4 | ·
Nc1nc(SCc2ccccn2)c2ncn(C3OC(CO)C(O)C3O)c2n1 (stereo not drawn) | · | -5.4 | · | 3.6 | ·
